The subject of the test is VDR:RXRa (NR concentration 270 nM, RXRa partner concentration 90 nM). Briefly: PBM binding z-score (relative to random genomic background probes); higher = stronger binding; sequences stand for … in GC…GCGATTGACAGCGTAGAATGAAGG
How it is done:
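Protein-binding microarray (Agilent 4x180K custom design, double-stranded 60-nt probes: 5' GC cap, 34-nt variable region, 24-nt constant primer region; full probe sequence given). Purified or IVT nuclear receptor:RXRα heterodimers (3:1 NR:RXRα, mostly 270:90 nM) or homodimers were incubated for 1 h in PBS with 2% milk and no ligand, then detected with Alexa488 antibodies. Fluorescence from o1-orientation probes (~5 replicates averaged) was converted to z-scores against 500 random hg19 background probes. Variable regions are seed direct-repeat (DR0–DR5) sites, all their single-nucleotide variants and half-site ablations.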
CCTTACGGGTCACTCCAGGTTAAAGCATCGGAGT gave a PBM binding z-score of 4.34.

As for TCTTGTAGATCAATAGGGGTTAAGAAAGTGCGCT, the PBM binding z-score is 2.64.

For the sequence CCAGTCAGGTGAGAAGGTAACTCAGCCTCGATTA, the PBM binding z-score is -0.296.

Regarding CTCGGAAGGTCGTGCTCAGGTGAGTATACCAAAC, the PBM binding z-score was 1.58.

On to GGTCGGAGGACAAGGTCAGAGCTTTGTCCGTAGA, for which the PBM binding z-score amounted to 1.78.

For CCGACTGGGGCACGGTTACCATAACGCACAGCCA, the PBM binding z-score is -0.636.

The sequence CTACCAAGGTGATCAAGGTCGTTGATTACTATTC had a PBM binding z-score of 5.3.

Consider GCGCCTGGGGCAAAGCAGGTTACCATAAGGTTGG, for which the PBM binding z-score was -0.092.

For the sequence CCTACTGGCCCATTCAGAGGTCATTGATCATATG, the PBM binding z-score is 3.58.

Regarding CAAACTAGGTCTCAGAGGTCAAAGTCCGTGCGTA, the PBM binding z-score amounted to 5.82.

As to CCGACTGGGTCAAGGTTACCATAACGCACAGCCA, the PBM binding z-score came to 2.05.

Regarding ATACCAAGGTGATAGTGAGGTCGTTGATACTAAC, the PBM binding z-score came to 3.69.

Regarding ACTTACGGGTCAACGAGGTTATCGCACGCGTATA, the PBM binding z-score is 7.77.

The sequence GCTGCTAGGTCAGGTTGGTGAGCTAACGGGTACG had a PBM binding z-score of 0.141.

For the sequence GCTAACGGGTCAAAGGTTATAGCATGAATAGAAT, the PBM binding z-score turned out to be 4.9.

For the sequence TCGATTAGGTTAGGGGCATTCAGAATGGCGTCGA, the PBM binding z-score was determined as 0.781.

As for TCTATGAGTTGAAGGGCAACCGACGAGTCCGTTT, the PBM binding z-score was determined as 0.953.

On to GTACCAAGGTGAATAGGTCGCTGATGAGTAGGCG, for which the PBM binding z-score amounted to 0.351.

Sequence CGTCCAAGGTCAGCAGTTCAGTGAAAGCGACGTG registered a PBM binding z-score of 3.56.

With GTACCAAGGTGAGTAGGTCGTTGATGAGTAGGCG, the PBM binding z-score came to 0.177.

In turn, TGAATGTGGTTAAAGATCAGGGAACGTGGCGTCG showed a PBM binding z-score of -0.219.

CTTACAGGGTCAGCTAGGCCAGAGTAGGGACGGC: the PBM binding z-score turned out to be 3.88.

As for CCTACTGGGCCATCAGGTCATTTATATCAACGTT, the PBM binding z-score turned out to be 1.65.

Sequence ACCTCTAGGTAACAAGTTCAGTGAAAGAGAGGAC gave a PBM binding z-score of 1.59.

The sequence TCTTGTAGATCAACACGAGGTTAAGAAAGATCGA returned a PBM binding z-score of 0.895.

On to ATATGTAGATTAGCTGGGGTCATTCAGACTAGGC, for which the PBM binding z-score was determined as 4.91.

In turn, CGAACTAGGTCAGGACAGGACAGTGAAGGATGAT came in with a PBM binding z-score of 0.943.

Sequence TCCCGGAGGACACGAAGGTCAGAGCTTTCCAGAG yielded a PBM binding z-score of 2.15.

The sequence TCGAGTAGGTTACCAATGGGGCCTTCAGCTTTCT came in with a PBM binding z-score of -0.371.

As to CTCGAAAGGTCGGTTGACGTGAGTATACGGATAA, the PBM binding z-score is 1.02.

On to ACTATTAGTTGATTTAGGGCAACCGATACGACGC, for which the PBM binding z-score was determined as 0.131.

CCTAGTTGGTCCAGGTCACACACGCTATAGGTAC: the PBM binding z-score was determined as 2.54.

TGTCAAAGTTCAAAGGTAATGTAAGTATCCACAC: the PBM binding z-score came out at 4.69.

For ACTAGTTGGTCAGCTGAGGTCCCACACAATTCGG, the PBM binding z-score was -0.0724.

Take TCTAATTGGTCAAAGGTCACACACTCGAAATGCG: the PBM binding z-score came to 5.62.

For ATCTCTAGGTAAAAGTTAAGTGAATCCCGAGGAT, the PBM binding z-score is -0.0664.

Regarding ATCGAAAGGTCGTGCGGTGAGTATACAGAAAGGC, the PBM binding z-score came out at 3.46.

The sequence GCAGACAGGTGAAACGCAGGTAACTAAGGGTGGC registered a PBM binding z-score of -0.407.

Turning to ACATACGGGTCAACGAGGTTATAGCACGCGTATA, the PBM binding z-score is 7.57.

As for TTACCATGGTGAAAGGTCGTTGATGCACGCCTTG, the PBM binding z-score was determined as 2.11.
